Bioassay records as filed in PubChem BioAssay.
CRFBP-R2 block: CRF-BP/CRF-R2 complex antagonism | HEK293 CRF-R2/CRF-BP, CRF-induced calcium fluorescence | inhibition, % at 11.8 µM | 350,000 tested, 0.59% active | AID 588475;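 active = inhibition of the ligand-induced calcium signal above about 50% at the single tested concentration, limit read from the data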
MPTP inh: permeability transition pore inhibition. isolated mouse mitochondria, Ca2+ swelling absorbance, 30 min. AID 602449. inhibition, % at 10 µM. 360,000 tested, 1.4% active;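 active = inhibition of 50% or more, scaled per plate between neutral and stimulator controls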;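 note: 0% = DMSO wells given calcium and 100% = 1 mM EGTA wells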
ANO1 activ: mouse TMEM16A channel activation, primary screen | 340,000 tested, 0.3% active | B-score at 10 µM | HEK293 TMEM16A/YFP-H148Q/I152L, iodide quench fluorescence; hits give low values;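 active = fluorescence-ratio B-score plate-corrected deviation score at least 3 library SD below zero, with starting fluorescence score within 5 deviations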;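 note: channel opened by trigger with iodide after compound preincubation; score built on the fluorescence ratio of max minus min over baseline; more negative score means more quench and so TMEM16A activation or potentiation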
NR3A LBD binder: modulates the human NR3A ligand-binding domain | 340,000 tested, 2.5% active | AID 1259313 | Tm shift relative to glycine control, % at 25 µM | NR3A LBD differential scanning fluorimetry, Tm shift; 0% = protein alone, 100% = glycine-bound protein;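 active = melting temperature shift of at least 10% of the positive control shift, at one fixed dose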
TMEM16A inh: inhibitors of mouse TMEM16A calcium-activated chloride channel | Q8BHY3 | HEK293 TMEM16A/YFP iodide influx fluorescence, ionomycin | normalized B-score (activity score, 25-100; higher = stronger inhibition) at 10 µM | 310,000 tested, 1.2% active | AID 588511;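 active = ratio plate-corrected score three or more library SD toward inhibition, starting fluorescence score within five deviations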;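 note: score derived from kinetic fluorescence span divided by baseline fluorescence per well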
CRFBP-R2 agonist: CRF-BP/CRF-R2 complex agonism; HEK293 CRF-R2/CRF-BP, calcium dye fluorescence (FLIPR); percent of saturating CRF peptide response; activation, % at 13.2 µM; 350,000 tested, 0.46% active;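 active = activation of at least 50%, plus an integration ratio under a set limit after plate pattern correction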;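 note: plate controls were neutral control wells without compound for no effect and CRF at EC100 for full effect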
* hit, by the source's call; i = inactive; x = not tested or not shown. This is a sample that favours compounds with a hit; in the whole collection about 5.1% have one here.

SMILES	CRFBP-R2 block	MPTP inh	ANO1 activ	NR3A LBD binder	TMEM16A inh	CRFBP-R2 agonist
CCOc1ccc(CCN2C(=S)N([C@@H](CC(C)C)CN3CCC[C@@H]3CN3C(=S)NC[C@@H]3CC(C)C)C[C@@H]2Cc2ccc(O)cc2)cc1	x	2	x	x	x	x
COc1ccc(C(=O)/C=C/c2ccc(O)cc2)c(O)c1C/C=C(\C)CCC=C(C)C	1	6	i	30*	x	1
c1ccc(-c2csc3nnc(SCc4ccc5c(c4)OCCO5)n23)cc1	18	0	i	-2	25*	-1
C1=NN(c2ccccc2)C=NN1c1ccccc1	4	-1	i	-3	x	-2
CCOc1ccccc1NC(=O)CN1C(=O)NC(Cc2c[nH]c3ccccc23)C1=O (stereo not drawn)	-2	-2	i	-1	x	-1
Cc1ccc(S(=O)(=O)N(C)C)cc1NC(=O)C(C)OC(=O)CC1CC2CCC1C2 (stereo not drawn)	-21	2	x	x	x	1
Cc1cccc(C)c1OCC(O)Cn1nnc2ccccc21 (stereo not drawn)	65*	2	i	1	i	-1
COc1ccc(C2CC(c3ccccc3)=NN2c2ccc(Cl)c(C(=O)O)c2)cc1 (stereo not drawn)	23	0	i	13*	i	-1
COc1cccc(C2C(C(=O)OC(C)C)=C(C)N=c3s/c(=C\c4ccc(C(=O)O)cc4)c(=O)n32)c1 (stereo not drawn)	-7	1	-4.8*	-2	i	5
Cc1ncc(CO)c(/C=N/NC(=S)Nc2ccc(F)cc2)c1O	-10	3	i	-3	i	4
Cc1ccc(NC(=O)c2ccccc2OCC(=O)c2ccccc2)cc1	-4	7	i	10*	i	0
CN(C)S(=O)(=O)c1cccc(NC(=S)N/N=C/c2cccc(O)c2)c1	27	2	i	-1	i	0
CCOC(=O)c1c(-c2ccccc2)csc1NC(=O)/C(C#N)=C\c1ccc(O)c(OC)c1	-51	4	i	18*	x	132*
CN(Cc1ccccc1)C(=O)c1cccc(NC(=O)Cc2cccc(NC(=O)C3CCN(C(=O)c4ccccc4)CC3)c2)c1	14	0	x	-1	x	2
CCOc1ccc(/C=N/Nc2ccccc2)cc1	1	2	i	-1	i	0
CCCN(CCC)C(=O)Cn1c(=O)c2ccccc2n2c(=S)sc(-c3ccccc3C)c12	-178	1	-7.6*	0	i	40
CCOc1ccc(Nc2ccc([N+](=O)[O-])c3nonc23)cc1	22	25	i	-6	100*	0
CC(=O)c1ccc(NC(=S)NC(NC(=O)c2ccco2)C(Cl)(Cl)Cl)cc1 (stereo not drawn)	-7	14	i	-7	i	2
COc1ccc(CCNC(=O)CN(CCc2ccccc2)S(C)(=O)=O)cc1OC	11	0	i	-2	i	0
COc1ccc(/C=N/OCC(=O)N=Nc2c(O)[nH]c3ccc(Br)cc23)cc1	55*	2	i	2	i	-2
CCCCCCCCCCCCCCC[C@@H](O)[C@@H](N)CO	-11	3	i	5	x	3
C#CCOCCOCCOCCNc1nc(N2CCN(C(=O)Cn3cc(CCCN=C(N)N)nn3)CC2)nc(N2CCN(C(=O)[C@H](CCCCN)n3cc(CCCC)nn3)CC2)n1	-4	0	i	2	i	1
CC(=O)Nc1sc(C)c(C)c1C(=O)OCC(=O)N(CC(C)C)c1c(N)n(Cc2ccccc2)c(=O)[nH]c1=O	0	0	-6.6*	-3	i	2
O=c1[nH]c(S)c(/C=C2\C=Nc3ccccc32)s1	25	-1	i	34*	i	-3
COc1ccc(C(=O)n2cnc3ccccc32)cc1[N+](=O)[O-]	15	1	i	-2	i	-2
N#Cc1cc(-c2ccccc2)nc(N2CCNCC2)n1	-19	-1	i	11*	i	-3
CC(C)c1cc(C(F)(F)F)nc(NNc2nc(C(C)C)cc(C(F)(F)F)n2)n1	54*	0	x	x	x	0
Cc1cc(C)cc(NC(=O)c2ccc(NC(=O)c3ccco3)cc2)c1	7	1	i	18*	i	0
